In the supplement of paper PMC11732987, “Enantioselective OTUD7B fragment discovery through chemoproteomics screening and high-throughput optimisation” (Communications Chemistry, 2025):

Experiments:
Test in all cases: log2 ratio of Biotin-Ahx-Ub-VS probe labelling (fragment/DMSO); higher = less target engagement (more negative = stronger competition), active = hit call of the paper (q ≤ 0.05, log2 ratio ≤ -1)
Settings in all cases: compound concentration: 200 uM; treatment time: 3 h
USP34 = USP34 (UniProt Q70CQ2)
In short: (§1)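 Global-median-normalised Spectronaut label-free quantities were compared by unpaired t-test, and values are average log2 ratios of fragment over vehicle. Only proteins with ≥2 unique peptides were used. HEK293T lysate (495 µg per sample) was treated in triplicate with fragment at 200 µM or vehicle for 3 h and then with Biotin-Ahx-Ub-VS at 0.5 µM final for 1 h. Labelled DUBs were then NeutrAvidin-enriched, digested with LysC and trypsin, and run by diaPASEF LC-MS/MS.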

USP36 = biological target: T1, USP36 (UniProt Q9P275)
T1 sequence (whole entry): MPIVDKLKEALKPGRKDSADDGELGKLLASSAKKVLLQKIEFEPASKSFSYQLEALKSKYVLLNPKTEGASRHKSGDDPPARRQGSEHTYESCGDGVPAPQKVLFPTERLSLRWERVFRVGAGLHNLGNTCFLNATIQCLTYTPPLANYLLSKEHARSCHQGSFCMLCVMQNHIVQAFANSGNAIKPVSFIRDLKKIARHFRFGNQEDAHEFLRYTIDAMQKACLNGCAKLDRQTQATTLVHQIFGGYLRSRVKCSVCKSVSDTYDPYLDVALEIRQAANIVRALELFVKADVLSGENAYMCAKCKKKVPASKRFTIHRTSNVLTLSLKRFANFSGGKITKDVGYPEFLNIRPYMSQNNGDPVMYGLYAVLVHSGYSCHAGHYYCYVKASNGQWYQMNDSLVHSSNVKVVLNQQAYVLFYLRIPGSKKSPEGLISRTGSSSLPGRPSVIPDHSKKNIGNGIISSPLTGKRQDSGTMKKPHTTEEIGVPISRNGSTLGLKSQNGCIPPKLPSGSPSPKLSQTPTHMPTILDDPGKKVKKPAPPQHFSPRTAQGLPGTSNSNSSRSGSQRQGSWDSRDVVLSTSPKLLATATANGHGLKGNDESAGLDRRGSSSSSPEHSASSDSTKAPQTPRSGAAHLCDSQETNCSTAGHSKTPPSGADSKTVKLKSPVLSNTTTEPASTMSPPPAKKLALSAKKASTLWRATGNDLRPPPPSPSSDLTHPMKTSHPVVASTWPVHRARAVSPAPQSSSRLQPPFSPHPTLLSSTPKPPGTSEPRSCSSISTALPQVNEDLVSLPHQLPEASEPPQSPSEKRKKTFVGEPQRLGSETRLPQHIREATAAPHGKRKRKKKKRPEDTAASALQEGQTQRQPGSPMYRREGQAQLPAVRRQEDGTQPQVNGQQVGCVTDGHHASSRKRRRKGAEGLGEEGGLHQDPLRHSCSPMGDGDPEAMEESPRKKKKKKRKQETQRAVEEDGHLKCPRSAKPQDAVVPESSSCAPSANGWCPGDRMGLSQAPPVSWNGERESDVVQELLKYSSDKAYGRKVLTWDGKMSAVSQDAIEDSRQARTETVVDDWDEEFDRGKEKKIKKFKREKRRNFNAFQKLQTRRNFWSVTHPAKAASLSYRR
In short: as §1

USP38 = biological target: T2, USP38 (UniProt Q8NB14)
T2 sequence (whole entry): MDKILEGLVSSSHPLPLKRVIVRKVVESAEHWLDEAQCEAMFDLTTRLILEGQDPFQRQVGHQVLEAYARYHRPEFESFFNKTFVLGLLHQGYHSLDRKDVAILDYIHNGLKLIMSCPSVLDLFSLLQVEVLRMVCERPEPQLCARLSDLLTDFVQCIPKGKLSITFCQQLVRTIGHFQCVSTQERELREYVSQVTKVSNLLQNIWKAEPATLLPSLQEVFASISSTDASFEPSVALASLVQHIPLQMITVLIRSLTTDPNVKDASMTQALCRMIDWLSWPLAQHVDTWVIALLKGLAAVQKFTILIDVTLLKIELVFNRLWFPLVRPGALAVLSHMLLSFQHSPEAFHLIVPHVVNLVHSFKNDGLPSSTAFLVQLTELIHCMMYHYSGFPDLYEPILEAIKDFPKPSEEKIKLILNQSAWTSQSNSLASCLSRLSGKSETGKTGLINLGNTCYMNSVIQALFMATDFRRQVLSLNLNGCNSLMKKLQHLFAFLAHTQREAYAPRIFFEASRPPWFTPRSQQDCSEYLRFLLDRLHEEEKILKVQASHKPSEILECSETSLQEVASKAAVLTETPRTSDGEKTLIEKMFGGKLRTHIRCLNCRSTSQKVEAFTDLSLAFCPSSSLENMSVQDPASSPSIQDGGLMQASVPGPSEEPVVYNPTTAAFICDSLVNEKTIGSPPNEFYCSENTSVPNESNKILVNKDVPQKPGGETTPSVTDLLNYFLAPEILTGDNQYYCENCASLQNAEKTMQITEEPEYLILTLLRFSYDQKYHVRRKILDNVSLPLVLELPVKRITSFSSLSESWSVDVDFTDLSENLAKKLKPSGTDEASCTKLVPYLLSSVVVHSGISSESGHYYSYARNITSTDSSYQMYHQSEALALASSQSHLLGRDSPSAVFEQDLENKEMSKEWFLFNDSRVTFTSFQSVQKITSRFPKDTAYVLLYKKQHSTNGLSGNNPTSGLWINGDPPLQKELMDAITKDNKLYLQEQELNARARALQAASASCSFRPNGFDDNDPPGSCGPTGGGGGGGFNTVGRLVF
In short: as §1

USP39 = biological target: T3, USP39 (UniProt Q53GS9)
T3 sequence (whole entry): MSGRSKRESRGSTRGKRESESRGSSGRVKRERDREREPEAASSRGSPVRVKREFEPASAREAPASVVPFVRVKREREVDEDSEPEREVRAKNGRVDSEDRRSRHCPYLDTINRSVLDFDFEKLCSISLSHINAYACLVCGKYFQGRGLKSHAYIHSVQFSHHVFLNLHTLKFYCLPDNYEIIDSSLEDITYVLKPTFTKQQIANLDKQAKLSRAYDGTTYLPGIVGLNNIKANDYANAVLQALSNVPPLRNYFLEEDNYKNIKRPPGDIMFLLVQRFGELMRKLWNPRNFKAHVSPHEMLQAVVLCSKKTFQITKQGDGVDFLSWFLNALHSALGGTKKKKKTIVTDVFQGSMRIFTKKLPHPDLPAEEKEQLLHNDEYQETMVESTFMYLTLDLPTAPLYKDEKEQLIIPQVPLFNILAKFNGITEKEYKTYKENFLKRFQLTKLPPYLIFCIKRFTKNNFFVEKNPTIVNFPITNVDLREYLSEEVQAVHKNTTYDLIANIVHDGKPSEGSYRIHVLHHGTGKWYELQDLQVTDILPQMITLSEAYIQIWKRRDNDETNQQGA
In short: as §1

USP4 = biological target: T4, USP4 (UniProt Q13107)
T4 sequence (whole entry): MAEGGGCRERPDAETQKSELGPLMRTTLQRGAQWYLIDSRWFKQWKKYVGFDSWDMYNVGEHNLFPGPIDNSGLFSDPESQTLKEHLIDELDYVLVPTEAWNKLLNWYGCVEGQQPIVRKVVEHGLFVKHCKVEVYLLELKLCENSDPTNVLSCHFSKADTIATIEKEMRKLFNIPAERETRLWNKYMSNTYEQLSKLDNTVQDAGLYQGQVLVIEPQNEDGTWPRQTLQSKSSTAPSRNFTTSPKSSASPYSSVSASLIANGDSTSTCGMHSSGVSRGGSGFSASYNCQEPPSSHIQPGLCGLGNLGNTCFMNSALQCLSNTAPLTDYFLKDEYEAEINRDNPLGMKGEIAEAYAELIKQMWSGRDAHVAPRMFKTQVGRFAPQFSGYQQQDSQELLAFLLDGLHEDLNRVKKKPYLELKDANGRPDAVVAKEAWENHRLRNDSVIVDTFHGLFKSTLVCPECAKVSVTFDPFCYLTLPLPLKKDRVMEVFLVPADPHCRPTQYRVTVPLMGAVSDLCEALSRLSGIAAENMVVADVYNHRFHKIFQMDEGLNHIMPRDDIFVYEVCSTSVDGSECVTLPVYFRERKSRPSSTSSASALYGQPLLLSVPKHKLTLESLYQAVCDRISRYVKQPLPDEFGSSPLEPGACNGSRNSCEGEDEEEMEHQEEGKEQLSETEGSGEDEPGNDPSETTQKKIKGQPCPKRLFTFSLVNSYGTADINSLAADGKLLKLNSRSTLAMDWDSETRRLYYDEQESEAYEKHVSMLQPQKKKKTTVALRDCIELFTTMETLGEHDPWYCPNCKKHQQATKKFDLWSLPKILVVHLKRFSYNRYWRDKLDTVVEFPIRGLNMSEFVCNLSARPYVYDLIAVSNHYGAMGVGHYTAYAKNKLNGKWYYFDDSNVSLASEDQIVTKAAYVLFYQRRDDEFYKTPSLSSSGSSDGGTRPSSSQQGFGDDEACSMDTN
In short: as §1

Measured: log2 ratio of Biotin-Ahx-Ub-VS probe labelling

USP34, sequence (Q70CQ2 whole entry, the tested form may be a part): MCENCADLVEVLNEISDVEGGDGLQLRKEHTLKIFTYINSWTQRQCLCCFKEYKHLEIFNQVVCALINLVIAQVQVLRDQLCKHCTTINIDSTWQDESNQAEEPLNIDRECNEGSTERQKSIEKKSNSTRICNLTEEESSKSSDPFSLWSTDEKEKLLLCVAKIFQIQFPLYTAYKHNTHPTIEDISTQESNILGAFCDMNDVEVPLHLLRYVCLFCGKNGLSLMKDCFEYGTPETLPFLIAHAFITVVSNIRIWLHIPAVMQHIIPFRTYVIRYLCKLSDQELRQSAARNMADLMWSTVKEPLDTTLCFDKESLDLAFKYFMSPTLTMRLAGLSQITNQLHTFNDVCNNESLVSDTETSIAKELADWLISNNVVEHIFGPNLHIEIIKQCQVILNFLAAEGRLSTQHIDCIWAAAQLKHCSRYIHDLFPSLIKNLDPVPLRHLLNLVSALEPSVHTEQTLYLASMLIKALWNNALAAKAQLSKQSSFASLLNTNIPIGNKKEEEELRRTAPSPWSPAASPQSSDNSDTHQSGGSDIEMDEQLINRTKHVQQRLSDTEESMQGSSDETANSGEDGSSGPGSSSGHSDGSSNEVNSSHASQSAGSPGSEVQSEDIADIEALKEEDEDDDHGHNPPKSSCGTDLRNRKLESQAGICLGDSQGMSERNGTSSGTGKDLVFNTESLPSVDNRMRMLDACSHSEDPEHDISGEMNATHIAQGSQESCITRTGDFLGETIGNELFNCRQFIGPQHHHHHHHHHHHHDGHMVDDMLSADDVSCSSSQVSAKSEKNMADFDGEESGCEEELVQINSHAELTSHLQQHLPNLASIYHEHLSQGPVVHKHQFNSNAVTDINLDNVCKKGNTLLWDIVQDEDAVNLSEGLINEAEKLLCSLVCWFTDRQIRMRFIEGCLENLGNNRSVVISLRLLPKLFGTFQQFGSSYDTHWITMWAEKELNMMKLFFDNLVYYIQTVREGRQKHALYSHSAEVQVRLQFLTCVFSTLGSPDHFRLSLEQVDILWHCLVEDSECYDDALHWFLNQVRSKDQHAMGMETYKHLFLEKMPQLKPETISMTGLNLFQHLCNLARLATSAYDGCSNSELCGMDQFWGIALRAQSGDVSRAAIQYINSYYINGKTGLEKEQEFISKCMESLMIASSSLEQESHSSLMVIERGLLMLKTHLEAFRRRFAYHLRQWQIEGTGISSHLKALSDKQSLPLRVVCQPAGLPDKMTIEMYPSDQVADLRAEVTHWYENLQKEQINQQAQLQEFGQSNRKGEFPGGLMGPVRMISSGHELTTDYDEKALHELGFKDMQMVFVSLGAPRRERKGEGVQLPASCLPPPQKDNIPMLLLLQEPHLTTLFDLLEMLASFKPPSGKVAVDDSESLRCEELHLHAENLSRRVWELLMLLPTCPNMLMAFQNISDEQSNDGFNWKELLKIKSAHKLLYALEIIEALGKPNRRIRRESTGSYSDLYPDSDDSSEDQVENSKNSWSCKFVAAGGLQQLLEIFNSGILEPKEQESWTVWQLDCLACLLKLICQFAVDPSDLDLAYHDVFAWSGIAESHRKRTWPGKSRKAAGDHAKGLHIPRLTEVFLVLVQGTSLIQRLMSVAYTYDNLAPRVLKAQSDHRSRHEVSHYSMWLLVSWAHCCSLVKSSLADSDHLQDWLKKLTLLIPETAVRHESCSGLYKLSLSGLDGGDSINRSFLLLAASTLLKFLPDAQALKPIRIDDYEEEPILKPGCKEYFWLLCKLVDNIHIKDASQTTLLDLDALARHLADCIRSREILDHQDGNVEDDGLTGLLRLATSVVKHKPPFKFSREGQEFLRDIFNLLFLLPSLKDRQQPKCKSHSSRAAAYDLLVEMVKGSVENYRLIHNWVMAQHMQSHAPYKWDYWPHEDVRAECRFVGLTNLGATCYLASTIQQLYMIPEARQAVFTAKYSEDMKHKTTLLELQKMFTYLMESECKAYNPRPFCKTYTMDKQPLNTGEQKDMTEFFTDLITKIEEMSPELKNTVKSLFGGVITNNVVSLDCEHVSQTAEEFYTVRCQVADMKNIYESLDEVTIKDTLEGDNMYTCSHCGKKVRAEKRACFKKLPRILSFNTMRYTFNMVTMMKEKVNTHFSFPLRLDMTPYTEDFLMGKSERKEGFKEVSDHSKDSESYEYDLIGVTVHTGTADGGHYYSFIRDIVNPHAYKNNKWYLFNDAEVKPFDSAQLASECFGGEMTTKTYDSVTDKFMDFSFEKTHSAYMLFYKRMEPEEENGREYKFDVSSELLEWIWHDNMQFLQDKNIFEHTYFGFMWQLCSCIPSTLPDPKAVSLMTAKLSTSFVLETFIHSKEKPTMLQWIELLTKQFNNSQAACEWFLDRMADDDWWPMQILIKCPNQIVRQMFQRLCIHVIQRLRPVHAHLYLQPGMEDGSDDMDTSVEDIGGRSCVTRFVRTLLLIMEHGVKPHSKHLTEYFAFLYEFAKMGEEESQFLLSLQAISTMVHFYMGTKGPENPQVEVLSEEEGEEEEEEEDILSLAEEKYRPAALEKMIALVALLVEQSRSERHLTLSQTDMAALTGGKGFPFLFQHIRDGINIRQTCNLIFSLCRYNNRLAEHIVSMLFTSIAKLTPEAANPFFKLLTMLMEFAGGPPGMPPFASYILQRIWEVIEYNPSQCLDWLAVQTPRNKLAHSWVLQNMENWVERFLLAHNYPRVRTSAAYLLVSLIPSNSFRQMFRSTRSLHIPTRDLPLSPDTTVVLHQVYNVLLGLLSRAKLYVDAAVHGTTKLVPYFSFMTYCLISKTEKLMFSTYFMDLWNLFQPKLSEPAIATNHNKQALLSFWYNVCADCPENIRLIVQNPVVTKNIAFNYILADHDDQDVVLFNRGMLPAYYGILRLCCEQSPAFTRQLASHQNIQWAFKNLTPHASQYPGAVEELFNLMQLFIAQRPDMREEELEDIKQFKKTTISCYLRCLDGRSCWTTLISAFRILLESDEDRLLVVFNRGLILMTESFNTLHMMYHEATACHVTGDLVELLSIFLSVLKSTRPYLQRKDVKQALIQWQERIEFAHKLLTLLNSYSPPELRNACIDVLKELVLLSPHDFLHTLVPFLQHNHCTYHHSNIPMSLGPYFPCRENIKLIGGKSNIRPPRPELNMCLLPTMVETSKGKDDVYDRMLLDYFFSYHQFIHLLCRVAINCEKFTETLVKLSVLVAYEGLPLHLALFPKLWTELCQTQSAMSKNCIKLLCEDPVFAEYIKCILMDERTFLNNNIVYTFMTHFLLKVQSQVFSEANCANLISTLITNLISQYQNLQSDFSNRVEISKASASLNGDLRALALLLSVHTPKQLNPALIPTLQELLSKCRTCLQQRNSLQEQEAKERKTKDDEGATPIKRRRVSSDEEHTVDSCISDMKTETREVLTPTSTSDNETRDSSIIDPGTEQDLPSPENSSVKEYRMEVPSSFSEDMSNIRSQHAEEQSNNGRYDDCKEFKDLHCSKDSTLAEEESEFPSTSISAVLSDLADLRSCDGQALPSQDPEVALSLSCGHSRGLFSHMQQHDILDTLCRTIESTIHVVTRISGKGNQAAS

COc1ccc(C2CCCN2C(=O)CCl)c(OC)c1 (stereo not given)
inactive: USP34 -0.0529 | USP36 -0.129 | USP38 -0.231 | USP39 0.128 | USP4 -0.347
